PP5 primary: blocks human protein phosphatase 5 activity; 320,000 tested, 0.18% active; purified PP5c, OMFP substrate fluorescence; P53041; AID 1987; inhibition, % at 6.7 µM;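 active = inhibition above the campaign's mean inhibition across all tested compounds plus 3 SD, cut at about 9.5% in these data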;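 also: 0% = DMSO only and 100% = 100 µM cantharidin control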
PP1 inh: blocks human PP1-alpha phosphatase, a PP5 counter-screen | P62136 | purified PP1alpha, OMFP fluorescence | inhibition, % at 6.7 µM | 320,000 tested, 0.9% active;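 active = inhibition above the mean inhibition of all tested compounds plus 3 SD, computed separately for each screening campaign, cut at about 15% in these data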
PAFAH1B2 inh: inhibitors of human PAFAH1B2 | 340,000 tested, 1.2% active | inhibition, % at 3.39 µM | recombinant PAFAH1B2, FP-rhodamine activity probe, fluorescence polarization | P68402 | AID 492953;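 active = inhibition above the mean of all tested compounds plus 3 SD, cut at about 24% in these data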;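 also: 0% = enzyme with DMSO and 100% = wells lacking PAFAH1B2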
Target sequence (P68402 whole entry, looked up): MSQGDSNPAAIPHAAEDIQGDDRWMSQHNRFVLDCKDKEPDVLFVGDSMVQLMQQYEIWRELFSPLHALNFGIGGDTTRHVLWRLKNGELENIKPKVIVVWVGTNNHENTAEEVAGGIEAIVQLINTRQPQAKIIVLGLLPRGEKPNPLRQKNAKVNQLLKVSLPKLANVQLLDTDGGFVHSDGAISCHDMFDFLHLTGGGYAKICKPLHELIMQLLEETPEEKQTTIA
PAFAH1B3 FP inh: blocks human PAF acetylhydrolase 1B catalytic subunit 3; Q15102; recombinant PAFAH1B3, FP-rhodamine probe, fluorescence polarization; inhibition, % at 3.39 µM; 340,000 tested, 0.28% active; AID 492972;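 active = inhibition above the screen-wide average of all tested compounds plus 3 SD, cut at about 25% in these data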;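 also: 0% = enzyme with DMSO only and 100% = wells lacking PAFAH1B3 protein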
Target sequence (Q15102 whole entry, looked up): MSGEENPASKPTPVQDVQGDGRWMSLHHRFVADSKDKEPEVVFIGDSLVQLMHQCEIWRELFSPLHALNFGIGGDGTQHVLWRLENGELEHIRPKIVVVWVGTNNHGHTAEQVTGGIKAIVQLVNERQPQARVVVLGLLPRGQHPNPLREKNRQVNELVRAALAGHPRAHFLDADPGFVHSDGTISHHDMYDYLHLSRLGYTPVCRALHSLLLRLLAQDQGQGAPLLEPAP
pPAFAH inh: inhibitors of human plasma PAF acetylhydrolase (pPAFAH) | Q13093 | recombinant pPAFAH, FP-rhodamine probe fluorescence polarization | inhibition, % at 3.39 µM | 330,000 tested, 1.5% active | AID 463082;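 active = inhibition above the mean inhibition across the screen plus 3 SD, cut at about 25% in these data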;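 also: inhibitors block binding of the rhodamine activity-based probe so polarization drops; 0% = enzyme with DMSO and 100% = wells lacking pPAFAH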
PAFAH2 FP inh: PAFAH2 (human) inhibition. Q99487. recombinant PAFAH2, FP-rhodamine activity probe, fluorescence polarization. inhibition, % at 3.39 µM. 340,000 tested, 0.99% active. AID 492956;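 active = inhibition above the mean over all tested compounds plus 3 SD, cut at about 30% in these data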;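 also: inhibitors block probe labeling of enzyme so polarization drops; 0% = enzyme with DMSO and 100% = wells lacking PAFAH2 protein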
Starred values were filed as active, the others as inactive; x = no result given; + = active, no number; ! = a repeat was not active. Only some compounds are listed: those with a hit (about 3.4% of all), similar ones and a draw of the others.

SMILES	PP5 primary	PP1 inh	PAFAH1B2 inh	PAFAH1B3 FP inh	pPAFAH inh	PAFAH2 FP inh
O=C(COC(=O)/C=C/c1ccc(Cl)c(Cl)c1)NC1CC1	x	x	9	7	6	17
Cn1c(=O)[nH]c2c(cnn2C)c1=O	x	x	3	12	x	-1
COc1ccc(Br)cc1-c1noc(-c2ccncc2)n1	2	-2	3	-1	3	-4
Cc1ccc(/C=C2\SC(=S)N(CCC(=O)NNC(=O)c3ccccc3O)C2=O)cc1	3	-2	8	5	17	-5
Cc1cc2nc(SCC(=O)N(C)C)c3c(c2cc1C)CCCC3	5	4	-5	0	31*	5
COc1cccc(C(=O)Oc2cc3c4c(c2)C(C)=CC(C)(C)N4C(=O)C3=O)c1	5	17*	6	0	2	6
Cc1cc(C)c(NC(=O)COC(=O)C2CCC2)c(Cl)c1	1	2	-6	-1	3	5
CC(C)=NOC(=O)c1ccc(-c2ccccc2)cc1	-1	-4	-3	8	30*	13
Cc1nnc(NC(=O)CC23CC4CC(CC(C4)C2)C3)s1	0	-3	28*	7	3	3
CC(=O)c1ccc(N2CCN(S(=O)(=O)c3cc(-c4cc(C)no4)ccc3C(C)C)CC2)cc1	4	15	2	1	12	5
COc1ccc(C2CC(=O)CC(=O)C2n2cncn2)cc1 (stereo not drawn)	1	-2	1	9	2	-6
Cc1nc(Cl)c(Cl)n1CCOc1ccccc1	1	1	x	x	7	x
Cc1ccc(C)c(NS(=O)(=O)c2ccc(OCC(=O)N3CCCC3)cc2)c1	2	-4	-1	-12	25*	5
COc1ccc(/C=N/NC(=O)c2cccnc2)c2ccccc12	2	-3	155*	199*	3	+
Cc1ccc(S(=O)(=O)Nc2cc3c(cc2N2CCOCC2)n(C)c(=O)c(=O)n3C)cc1	0	-2	12	12	0	11
Cc1ccc(S(=O)(=O)n2nc(OC(=O)c3c(-c4ccccc4Cl)noc3C)cc2N)cc1	2	0	11	11	-6	1
COC(=O)c1cc(C(=O)c2cccc(Cl)c2Cl)cn1C	3	-1	2	5	25*	10
N#C/C(=N\Nc1ccccc1Cl)C(=O)c1ccccc1	2	0	2	8	12	-2
COc1cc(OC)cc(-n2nnnc2SCC(=O)N2CCCC2)c1	2	16*	5	10	2	-8
Cc1cnc(SCc2ccc(Cl)cc2Cl)[nH]c1=O	1	0	27*	11	6	5
CCOc1ccc(NC(=O)Nc2cc(C(=O)O)ccc2N2CC3CC(C2)c2cccc(=O)n2C3)cc1 (stereo not drawn)	1	-1	3	-4	30*	-1
COc1ccc(C(NC(=O)/C=C/c2ccco2)c2ccc(OC)cc2)cc1	-2	5	0	0	27*	4
N/C(=N\OC(=O)CCc1ccccc1)c1cccc(Br)c1	1	-3	67*	8	4	6
CCC(Sc1nc2ccsc2c(=O)n1Cc1ccc(C(=O)O)cc1)C(=O)Nc1ccc(C)c(Cl)c1 (stereo not drawn)	3	17*	-5	-12	-2	-8
O=C(C(c1ccccc1)c1ccccc1)N1CCN(Cc2ccc(Br)cc2)CC1	2	0	24*	4	-1	-4
SMILES	PP5 primary	PP1 inh	PAFAH1B2 inh	PAFAH1B3 FP inh	pPAFAH inh	PAFAH2 FP inh
CC(C)C[C@@H]1NC(=O)[C@H](Cc2ccc(O)cc2)NC(=O)[C@H](CCC(N)=O)NC(=O)c2cc([N+](=O)[O-])cc(I)c2NCC[C@@H](C(N)=O)NC1=O	3	2	x	x	9	x
COc1ccc(C2=NN(C(=O)CSc3nc4ccccc4s3)C(c3ccc(OC)cc3)C2)cc1 (stereo not drawn)	3	15	-6	-7	-5	-14
COc1ccc(Br)cc1/C=N/N1CCN(Cc2ccccc2Cl)CC1	-6	-14	1	6	-5	-5
Cc1c(C(=O)N2CCN(Cc3ccc4c(c3)OCO4)CC2)sc2ncnc(N3CCN(c4ccccc4)CC3)c12	5	10	2	-4	2	-6
Cc1ccc(NS(=O)(=O)c2ccc(C(=O)NC3CCN(Cc4ccccc4)CC3)cc2)cc1	x	x	4	7	26*	-4
O=C(CSc1nc2ccccc2s1)CSc1nc2ccccc2s1	3	5	-7	4	27*	-6
CC(=O)Nc1ccc(SC[C@H](Cc2ccccc2)N2CCN(CCc3ccccc3)CCC2=O)cc1	2	-1	2	5	5	0
Cc1[nH]n(-c2ccccc2)c(=O)c1Sc1ccc(Cl)cc1	-1	-2	16	11	8	2
CCOc1ccc(/C=C2/Sc3ccc(C(=O)N4CCOCC4)cc3N(C)C2=O)cc1OC	-1	-3	-5	2	1	1
C=CCOc1ccc(C2OC34CCCCC3C(C#N)(C#N)C2(C#N)C(=N)O4)cc1 (stereo not drawn)	3	-1	42*	51*	10	56*
O=C1C2CCCN2C(=O)N1CCCN1CCN(c2ccc([N+](=O)[O-])cc2)CC1 (stereo not drawn)	1	-2	0	4	29*	-4
O=C1OC[C@H]2CCCN2C(=O)[C@@H](CC(=O)N(CCO)Cc2ccccc2)C/C=C\C[C@@H]1Cc1ccc(F)cc1	x	x	31*	3	6	-7
Cc1noc(C)c1S(=O)(=O)N1CCCC(C(=O)NCCc2ccccc2)C1 (stereo not drawn)	-2	-5	4	3	-1	4
O=C(O/N=C(\c1ccccc1)c1ccccn1)c1cccc2ccccc12	4	1	-3	2	3	4
Cc1ccc(S(=O)(=O)NCCCCCC(=O)NCCc2ccccc2)cc1	3	4	30*	13	13	-1
C=CC[C@@H](CC(=O)N(CCO)Cc1ccccc1)C(=O)N[C@H](C)COC(=O)[C@@H](CC=C)Cc1ccc(F)cc1	x	x	11	7	3	13
O=C(OCCc1ccccc1)c1cc(O)c(O)c(O)c1	-1	0	55*	12	15	17
NS(=O)(=O)c1ccc(NC(=O)c2cc(-c3cccs3)nc3ccccc23)cc1	3	8	-3	-8	-13	-28
COc1ccc(CCNc2ncnc3c2[nH]c2cc(OC)c(OC)cc23)cc1OC	1	1	12	15	28*	12
COc1cc(C(C(=O)Nc2c(C)cccc2C)N(C)C(=O)c2ccc(-n3cnnn3)cc2)ccc1O (stereo not drawn)	1	-4	-2	-1	5	-5
COc1cccc(-n2sc3c(c2=S)-c2cc(OC)ccc2NC3(C)C)c1	1	-1	3	3	16	3
